Compounds without any hit were thinned out: in the full panel of roughly 83,000, 20% have a hit.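 Cells were grown in 96-well plates and exposed to the test compound at a single concentration for 48 hours; results are reported as percent growth, with values below 10 considered active.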 The source made the active and inactive calls.

In the test the test system is HL-60(TB) leukemia. The test can be described thus: NCI-60 one-dose screen, 48 h (100 = growth as untreated, 0 = no growth, -100 = all killed). To be noted: 10 µM unless noted.
As to `OCC1OC(n2ccc3c(NO)ncnc32)C(O)C1O` (stereo not given), the growth is -35.1% (active). For `CCc1nn2c(-c3ccc(Cl)cc3C)c(-c3cc(OC)c(OC)c(OC)c3)nc2s1`, the growth was 73.6% (inactive). To `O=[N+]([O-])c1ccc(Oc2nc(Nc3ccc(O[C@H]4CO[C@H]5[C@@H]4OC[C@@H]5O)c(Cl)c3)ncc2F)c(Cl)c1` belongs 25.6% (inactive); to `CC1C(C)N(C(=O)CCl)c2ccccc2N1C(=O)CCl` (stereo not given), -56.9% (active). To `Clc1cc(Cl)c(OCC#CI)cc1Cl` belongs 47.6% (inactive); to `CCCCCCn1c(-c2ccc(C(=O)O/N=C(\N)c3ccc(OC)cc3)cc2)nc(-c2ccccc2)c1-c1ccccc1`, -58% (active).

Take `C=CCO[C@H]1CO[C@H]2[C@@H]1OC[C@@H]2Oc1ccc(Nc2ccnc(Nc3ccc(O[C@H]4CO[C@H]5[C@@H]4OC[C@@H]5OCC=C)c(Cl)c3)n2)cc1Cl`: the growth was -51.4% (active). `CCN1C(=O)N(CC)C2C1NN=c1s/c(=C3\C(=O)N(C)c4ccccc43)c(=O)n12` (stereo not given): the growth was -13% (active). Turning to `Nc1cc(N)c2nc(-c3ccccc3)c(NCCc3ccc(Cl)c(Cl)c3)nc2c1`, the growth is -10.5% (active). On to `O=C(N/N=C\c1cc(Br)ccc1O)c1ccncc1`, for which the growth was -27.5% (active).

Regarding `O=C(NCCNc1nccc(-c2c(-c3cccc(O)c3)nc3sccn23)n1)Nc1cccc(C(F)(F)F)c1`, the growth was 36.4% (inactive).

For the compound `O=C(Nc1ccc(C(=O)/C=C/c2ccc(N3CCOCC3)cc2)cc1)Nc1ccc([N+](=O)[O-])cc1`, the growth is 70.6% (inactive).

Regarding `CC1=C(C)C(=O)C(C(C)C2=C(C)C(=O)C(C)=C(C)C2=O)=C(C)C1=O`, the growth is 42.5% (inactive). To `O=C(CC(C(=O)c1ccccc1)N1CCOCC1)c1ccccc1` (stereo not given) belongs 55.4% (inactive). Turning to `O=[P@@]1(c2ccccc2)O[C@H](COCc2ccccc2)[C@@H](OCc2ccccc2)[C@H](OCc2ccccc2)[C@H]1O`, the growth was 98.5% (inactive).

For the compound `O=C(CSc1nnc(-c2ccc(Cl)cc2)o1)Nc1ccc(C(=O)/C=C/c2ccc(Cl)cc2)cc1`, the growth is 84.4% (inactive).

Turning to `O=C(CCN1C(=O)/C(=C/c2ccc(Cl)cc2)SC1=S)NCCCN1CCOCC1`, the growth was 98.9% (inactive). For `CC1NC(=S)NC(=O)/C1=C/c1cc(=O)oc2c1ccc1ccccc12` (stereo not given), the growth was 102% (inactive). With `CCC#CC[C@H]1C/C=C2/C(=O)C=C[C@@H]2C/C=C\CCCC(=O)O1` the figure was -19.1% (active). To `CC(O)(CO)c1ccccc1` (stereo not given) belongs 116% (inactive). With `O=C1Nc2ccc(Cl)cc2/C1=C/c1cccs1` the figure was 98% (inactive); with `CCC(C)NCc1ccccc1` (stereo not given), 94.6% (inactive). `O=C(/C=C/C12c3ccccc3C(c3ccccc31)C1C(=O)NC(=O)C12)c1ccco1` (stereo not given): the growth was 8.34% (active). Turning to `CCN(CC)CCNC(=O)n1cc(-c2ccncc2)c(-c2ccc(Cl)c(OC)c2)n1`, the growth was 95.9% (inactive). To `CC/C=C\C[C@H](F)C/C=C1/C(=O)C=C[C@@H]1C/C=C\CCCC(=O)OC` belongs -33.1% (active); to `CC(=O)OC1/C=C\CC/C=C\C1` (stereo not given), 101% (inactive). With `C=C(C)C1CCC2(C)OC2C1` (stereo not given) the figure was 95.6% (inactive). Turning to `CO[C@H]1/C=C/O[C@@]2(C)Oc3c(C)c(O)c4c(O)c(c(/C=N/N5C(C)CN(Cc6ccccc6)CC5C)c(O)c4c3C2=O)NC(=O)/C(C)=C\C=C\[C@H](C)[C@H](O)[C@@H](C)[C@@H](O)[C@@H](C)[C@H](OC(C)=O)[C@@H]1C` (stereo not given in full), the growth was 161% (inactive). With `O=C1OCC2=C1C(c1cccc(Cl)c1)c1cc3c(cc1N2CCO)OCO3` (stereo not given) the figure was -19.3% (active). With `Cc1cc(N2CCCC2)nc(N(CCCNc2ccnc3cc(Cl)ccc23)Cc2ccccn2)n1` the figure was 23.4% (inactive); with `COc1ccccc1NC(=O)c1ccc(/C=C/C(=O)c2nccn2C)cc1`, -9.45% (active). To `COc1ccc2nc(-c3cc(-c4cc(OC)c(OC)c(OC)c4)n[nH]3)[nH]c2c1` belongs -38.7% (active); to `NC(N)=N/N=C(\N=Nc1ccccc1)c1ccc(Cl)cc1`, -8.35% (active). On to `O=C1NC(=O)/C(=C/c2ccc(Cl)cc2Cl)N1`, for which the growth was 97% (inactive). With `Cc1ccc(-c2nn(CC(=O)N3CCOCC3)c(N)c2C#N)cc1` the figure was 103% (inactive). To `COc1cc(NC(=O)Nc2cnc(Nc3ccc(N4CCOCC4)cc3)nc2Oc2ccc(C(F)(F)F)cc2)cc(OC)c1` belongs 96.4% (inactive). As for `OC(CCN1CCCC1)(c1ccccc1)C1CCCCC1` (stereo not given), the growth was 119% (inactive). With `O=C1C2CC3C(CC2C(=O)[N]1[Sn]([c]1ccccc1)([c]1ccccc1)[c]1ccccc1)C1(Cl)C(Cl)=C(Cl)C3(Cl)C1(Cl)Cl` (stereo not given) the figure was -58% (active); with `COc1cnc2c(c1)C(=O)c1c-2n(CCCBr)c(=O)c2cc([N+](=O)[O-])ccc12`, 5.74% (active); with `COc1cccc2c(=O)c3c(sc12)c(NCCN(C)C)nc1ccccc13`, 15.1% (inactive).

Source of the values: PubChem BioAssay (NCI).
